Drawing on ChEMBL document CHEMBL4513135, “CO-ADD screening of IQOG CSIS (Spain) compounds”, this text covers Inhibition for 40 compounds.

Molecules are shown by their SMILES. Measured potencies and affinities stand elsewhere.

The subject of the test is Cryptococcus neoformans. Conditions: Concentration 32 ug.mL-1; ASSAY_TEST Inhibition of Fungal Growth; detection method Resazurin; Absorption (OD600-OD570); plate type 384well; NBS; CORNING #3640. In general terms: Resazurin is reduced to fluorescent resorufin, in cell work by metabolically active cells.
For orientation: Inhibition means the drop in the measured response relative to a control, in per cent. Consider `COc1ccc2cc(C3C4=C(CC(C)(C)CC4=O)Oc4nc5c(c(N)c43)CCC5)c(Cl)nc2c1` (stereo not given), for which the Inhibition is listed as -1.53%.
Consider `C#CCNc1nc(NCCCC2CCN(Cc3ccccc3)CC2)c(C#N)cc1C#N.Cl`, for which the Inhibition is recorded as -40.38%.
To `Cn1ccnc1C1c2ccc3cccnc3c2Oc2nc3c(c(N)c21)CCC3` (stereo not given) belongs -104.91%.
The figure for `CCOC(=O)C1=C(C)NC(N)=C(C#N)C1c1ccc(OC)cc1` (stereo not given) is -57.77%.
As to `Cn1c(C(=O)N2CCOCC2)cc2cc(OCCCC3CCN(Cc4ccccc4)CC3)ccc21`, the Inhibition is on record as -96.05%.
For the compound `CCOC(=O)c1cc2cc(OC)ccc2n1C`, the Inhibition is recorded as -3.08%.
As to `Cc1ccccc1-c1c(C=N)c(N)nc2c1S(=O)(=O)OC2(C)C`, the Inhibition was -3.14%.
To `C#CCN(C)Cc1cc2cc(OCCC3CCN(Cc4ccccc4)CC3)ccc2n1C.Cl` belongs -83.46%; to `O=C(Cc1c[nH]c2ccccc12)NNCCc1ccccc1`, -0.59%; to `COC(=O)C(=Cc1ccccc1)NC(=O)c1ccccc1`, -5.65%.
Turning to `NNC(=O)c1cc2ccccc2n1Cc1ccccc1`, the Inhibition was -2.53%.
To `C#CCN(C)c1nc(Cl)c(C#N)c(-c2ccccc2)c1C#N` belongs -24.12%.
The figure for `COc1cc(C2C(C#N)=C(N)Oc3c2ccc2ccccc32)ccc1O` (stereo not given) is -42.63%; for `O=C(COc1ccc2ccccc2c1)NNCc1c[nH]c2ccccc12` it is -4.32%.
The figure for `COc1ccc(C2C(C#N)=C(N)Oc3c2ccc2ccccc32)cc1` (stereo not given) is -40.73%.
Consider `Nc1n[nH]c2c1C(c1ccccc1)CC(=O)N2` (stereo not given), for which the Inhibition was -57.28%.
To `Cl.N#Cc1cc(C#N)c(N2CCCC2)nc1Cl` belongs -52.24%; to `COc1nc(N)c(C#N)cc1C#N`, -30.91%; to `O=C(NCc1ccccc1)c1cc2ccccc2[nH]1`, -6.86%.
For the compound `COc1ccc(-c2cc(-c3ccccc3)c(C#N)c(N)n2)cc1`, the Inhibition is -104.15%.
For `Cc1ccc2nc(Cl)c(/C=N/NCc3ccccc3)cc2c1`, the Inhibition is -3.59%.
To `C#CCN(C)c1nc(OC)c(C#N)c(-c2ccccc2)c1C#N` belongs -56.39%; to `CC(C)(C)OC(=O)Nc1ncccc1Br`, -55.01%.
To `CNCc1cc2cc(OC)ccc2n1C.Cl` belongs 1.35%; to `Cn1ccnc1C1C(C#N)=C(N)Oc2c1ccc1cccnc21` (stereo not given), -53.28%.
The figure for `COc1ccc2c(c1)cc(CN(C)C)n2C` is -1.62%; for `Cc1ccc(S(=O)(=O)N[C@H]2CC[C@H](O)CC2)cc1` it is -40.23%; for `COc1ccc(C2C(C#N)=C(N)Oc3ccc4ccccc4c32)cc1` (stereo not given) it is -30.57%.
`CCOC(=O)C1=C(C)OC(N)=C(C#N)C1c1ccncc1` (stereo not given): the Inhibition is listed as -58.29%.
To `Cl.NC1(C(=O)O)CC1c1ccccc1` (stereo not given) belongs -5.74%.
To `CC(=O)N1CC(=O)NC1=S` belongs 1.05%; to `Cn1ccnc1C1C2=C(CC(C)(C)CC2=O)Oc2nc3c(c(N)c21)CCC3` (stereo not given), -62.95%; to `N#Cc1cc(C#N)c(N2CCC(O)CC2)nc1N`, -52.44%.
Regarding `N#Cc1c(-c2ccccc2)c2c(ccc3ccccc32)oc1=O`, the Inhibition is -9.44%.
The figure for `Cl.ClCCCN1CCCC1` is -0.84%; for `N#C/C(=C\c1ccccc1)C(=O)c1ccccc1` it is 5.95%; for `CCOC(=O)C1=C(C)OC(N)=C(C#N)C1c1ccc(OC)c(OC)c1` (stereo not given) it is -51.05%.
The figure for `Cc1nc(NCc2ccccc2)c2cnn(-c3ccccc3)c2n1` is -3.46%; for `C=CCNCc1cc2cc(OCCCC3CCN(Cc4ccccc4)CC3)ccc2[nH]1.O.O=C(O)C(=O)O.O=C(O)C(=O)O` it is -57.95%.
The figure for `C=CCNc1nc(N)c(C#N)cc1C#N` is -39.35%.
